# Compounds with a hit are over-represented: about 7.6% of the library has one in this group of screens.
# RORgamma inh – qHTS for inhibitors of ROR gamma transcriptional activity | AID 2551, 2010 | Potency, µM (titrated, usually from 53.6 µM), hits mostly inhibitors | Drosophila S2 Gal4-RORgamma UAS-luciferase reporter, 20 h | Nuclear receptor ROR-gamma (Mus musculus), P51450 | hit rate 5.4% among 310,000; further: nearly all actives have a fitted effect of over 60% in size
# Target sequence (P51450 whole entry, looked up, the tested form may be a part): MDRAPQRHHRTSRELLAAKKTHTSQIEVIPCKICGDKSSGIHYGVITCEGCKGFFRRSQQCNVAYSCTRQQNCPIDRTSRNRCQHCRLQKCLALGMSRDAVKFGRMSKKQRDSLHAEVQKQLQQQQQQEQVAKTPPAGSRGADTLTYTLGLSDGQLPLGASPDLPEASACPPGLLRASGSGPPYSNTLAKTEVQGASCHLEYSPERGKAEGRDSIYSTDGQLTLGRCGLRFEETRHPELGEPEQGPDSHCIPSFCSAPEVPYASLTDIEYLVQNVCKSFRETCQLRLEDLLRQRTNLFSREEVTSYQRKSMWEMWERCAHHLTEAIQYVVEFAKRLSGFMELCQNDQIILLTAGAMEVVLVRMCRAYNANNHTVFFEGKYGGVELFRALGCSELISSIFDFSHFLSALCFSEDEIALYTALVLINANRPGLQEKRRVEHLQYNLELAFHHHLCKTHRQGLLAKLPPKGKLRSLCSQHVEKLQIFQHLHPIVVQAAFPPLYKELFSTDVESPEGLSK
#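 In this cell-based reporter format, copper sulfate (700 uM final) drives Gal4–ROR gamma fusion expression from a metallothionein promoter in Drosophila Schneider cells; compounds preincubated 1 hr, reporter read after 20 hr at ambient temperature.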
# VP16 counter – VP16 counterscreen qHTS for inhibitors of ROR gamma transcriptional activity; Drosophila S2 Gal4-VP16 UAS-luciferase, luminescence, 20 h; Potency, µM (top dose mostly 53.6 µM), most hits filed as inhibitors; hit rate 3.5% among 310,000;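 further: Gal4-VP16 expression switched on by copper sulfate through the metallothionein promoter; nearly all actives have a fitted effect of over 50% in size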
# ELG1 repair inh – qHTS screen for small molecules that inhibit ELG1-dependent DNA repair in human embryonic kidney (HEK293T) cells expressing luciferase-tagged ELG1 | Potency, µM (top dose mostly 46.1 µM), hits mostly inhibitors | hit rate 2.3% among 330,000 | HEK293T ELG1-luciferase reporter, luminescence, 16 h; DNA damage induced by 5-fluorouridine; further: nearly all actives have a fitted effect of over 55% in size
#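 Cells (2,000 per well) received 5-fluorouridine plus test compound or DMSO and were incubated 16 hr at 37 °C, 5% CO2. Luciferase activity was read by luminescence 30 min after ONE-Glo addition; signal suppression marked inhibition of damage-induced ELG1 function.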
# BRCA1 expr act – qHTS Assay to Identify Small Molecule Activators of BRCA1 Expression; MCF7-BRCA1-FFLuc reporter, luminescence, 48 h; response scale: scaled: vehicle 0%, 10 µM genistein 100%; Potency, µM (doses to about 46.1 µM), most hits filed as activators; hit rate 1.1% among 380,000; AID 624202, 2012; further: nearly all actives have a fitted effect of over 80% in size
#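 Activators of BRCA1 expression were detected as increased firefly luciferase luminescence in engineered MCF7 cells after 48 h compound incubation. Signals were scaled to genistein 10 microM as full activation.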
# p53 reactivation – qHTS assay for re-activators of p53 using a Luc reporter. Potency, µM (titrated, usually from 92.2 µM), usual class: activators. H1299 p53-A138V BP100-luciferase reporter, luminescence, 24 h. AID 504706, 2011. hit rate 0.063% among 320,000; further: nearly all actives have a fitted effect of over 45% in size
#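 H1299 (p53-null), stable ts p53-A138V + BP100-Luc; 1000 cells/well, Opti-MEM/10% FBS; cpd 4 pt, 1:5; 24 h, 37 deg C, 5% CO2; detection reagent 10 min RT; luminescence.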
# Giardia kill – Small Molecules that selectively kill Giardia lamblia: qHTS | Giardia lamblia trophozoite viability | activity change, % at 7.66 µM, hits read low | hit rate 0.15% among 340,000 | AID 540267, 2011; in the data active means activity change below about -80%; inconclusive means between about -30% and that limit;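 further: parasites exposed to compound for two days anaerobically before the ATP read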
#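 Luminescence from cellular ATP indicates surviving trophozoites (100 cells/well) following 48 hrs anaerobic compound treatment at 37 deg C; signal develops 15-30 min at room temperature.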
# Numbers stand for hits; - = inactive; ? = inconclusive; . = no result shown; [ ] = dose if it differs, or a comment. Unless noted, the call rests on the fitted dose curve; in most records, active means well fitted curve in the direction sought with a large enough effect; inconclusive means small, poorly fitted or top-dose-only effect, or another doubt; inactive means no such curve, though single readings can be large; an effect the other way counts as inactive or inconclusive.
SMILES,RORgamma inh,VP16 counter,ELG1 repair inh,BRCA1 expr act,p53 reactivation,Giardia kill
O=C(/C=C/c1ccc2ccccc2n1)c1cc(Br)ccc1O,-,-,?,-,?,-
O=C(O)/C=C/C(=O)c1c(-c2ccccc2)[nH]c2ccccc12,14.1µM,?,?,-,-,-
COCCCNc1nc(N)c([N+](=O)[O-])c(NC2CCCCC2)n1,?,-,-,-,-,-
O=C(Nc1ccc2c(c1)OCCO2)c1cccc(S(=O)(=O)N2CCCCC2)c1,-,-,-,-,-,-
COc1ccc(C2/C(=C(\O)c3ccc(OC)c(Cl)c3)C(=O)C(=O)N2CCN(C)C)cc1 (stereo not drawn),?,-,-,-,-,-
O=C(NC(=S)Nc1ccccc1N1CCCCC1)c1cccs1,1.58µM,?,-,-,?,-
O=C(CN1C2CCCC1CC(NC(=O)C1CCCCC1)C2)Nc1ccccc1C(F)(F)F (stereo not drawn),?,?,15µM,-,-,-
CCn1c(Cc2ccc(OC)cc2)nnc1SCC(=O)N1CCN(c2ccccc2)CC1,-,-,?,-,-,-
CCCNC(=O)/C=C/c1ccc(C(C)C)cc1,-,-,?,13µM,?,-
CCOc1ccc(NC(=S)NC(=O)/C=C/c2ccc(Br)cc2)c([N+](=O)[O-])c1,-,-,-,-,-,-
C[C@@H]1CN([C@@H](C)CO)C(=O)CCCn2nncc2CO[C@@H]1CN(C)S(C)(=O)=O,.,.,.,-,.,.
CN(CC(=O)Nc1ccccc1Br)Cc1nc2ccccc2c(=O)[nH]1,28µM,-,-,-,-,-
COc1cc(C)ccc1OCCON1C(=O)CCC1=O,-,-[10 µM],-,-,-,-
Fc1ccccc1-c1ccc(/C=N/Nc2nc3ccccc3[nH]2)o1,3.16µM,3.55µM,?,-,35.5µM,-
Cc1cccc(NC(=O)Nc2ccccn2)c1C,-,?,?,-,-,-
O=C(NCc1ccc(F)cc1)c1cc2ccccn2n1,-,-,?,-,-,-
CC1CCCN(C(=O)c2ccc3c(=O)n(C4CCCC4)c(=S)[nH]c3c2)C1 (stereo not drawn),-,-[10 µM],?,-,-,-
O=C(Cc1ccc(Cl)cc1)N/N=C/c1ccc(O)c(O)c1,.,.,.,-,.,.
CC(C)OC(=O)C(C#N)c1nc2ccccc2nc1N1CCCC1 (stereo not drawn),-,-,-,-,-,-
COc1ccc(C(=O)Nc2ccc3c4c(cccc24)CC3)cc1,-,-,?,-,-,-
COC(=O)c1sccc1NC(=O)CC1C(=O)NCCN1C(=O)c1ccc(F)cc1 (stereo not drawn),-,-,-,-,-,-
Cc1ccc([N+](=O)[O-])c(C(=O)N/N=C/c2cccs2)c1,1.4µM,1.3µM,-,-,-,-
Cc1ccc(S(=O)(=O)N(CC(=O)N(C(C)C)C(C)C)C(=O)N2CCN(C)CC2)cc1,-,-,-,-,-,-
O=C(CCNC(=O)c1ccc([N+](=O)[O-])cc1)NCCC1=CCCCC1,.,.,-,-,-,-
O=C(c1cn(CC2CCCCC2)nn1)N1CCN(c2ccc(F)cc2)CC1,-,-,-,-,-,-
SMILES,RORgamma inh,VP16 counter,ELG1 repair inh,BRCA1 expr act,p53 reactivation,Giardia kill
CSc1ccc(/C=C/C(=O)N2CCN(c3ccccn3)CC2)cc1,13µM,-,-,-,-,-
Cc1cccc(NC(=S)N/N=C(\c2ccccc2)C(C)C)c1,4.5µM,?,-,-,-,-
CC(C)OCCCn1c(=S)[nH]c2cc3c(cc2c1=O)OCO3,4µM,6.3µM,-,-,-,-
CCC(C)(C)NC(=O)CCCSc1nc2ccccc2s1,-,-,-,3.5µM,-,-
COc1cccc(/C=N/NC(N)=S)c1OCc1ccccc1Cl,3.16µM,3.98µM,-,-,-,-
COc1cc(NC(=S)Nc2cccc(C)n2)cc(OC)c1OC,2.51µM,8.91µM,-,-,-,-
CCCN1C(=O)S/C(=C/c2ccc(N3CCOCC3)o2)C1=O,-,-,?,-,-,-
CCOC(=O)c1sc(NC(C)=O)nc1C,-,-,-,-,-,-
Cc1ccc(-n2nnnc2-c2ccccc2)cc1,-,-,-,-,-,-
COc1cc(CC(=O)Nc2nccs2)cc(OC)c1OC,-,-,-,-,-,-
COc1ccc(-c2csc(NCc3ccco3)n2)cc1C,?,-,?,6.31µM,?,-
COc1cc(OC)nc(NC(=S)NC(=O)c2ccccc2)n1,5µM,?,-,-,-,-
c1ccc(-c2cn3c(n2)-c2ccccc2C3)cc1,10µM,?,?,-,-,?
COc1ccc(-c2cn3c(C)c(C(=O)NC(C)(C)C)sc3n2)cc1,-,-,?,-,-,-
COc1ccc(NC(=S)NCc2ccc3c(c2)cc(C)n3C)cc1,4.5µM,11µM,-,-,-,-
O=C(c1ccccc1)N1N=C(c2ccccc2)CC1c1ccccc1O (stereo not drawn),4.47µM,3.98µM,-,-,-,-
O=C(O)c1cc(NN=C2CCN(Cc3ccccc3)CC2)ccc1Cl,-,-,?,3.16µM,-,-
CCC(C)(C)C(=O)Nc1nnc(CCc2ccccc2)s1,?,?,?,8.91µM,-,?
Cc1ccc(NC(=O)Cn2c(O)c(N=NC(N)=S)c3ccccc32)cc1,?,?,-,-,-,-
O=C(CN1C(=O)/C(=C/c2ccccc2F)SC1=S)NC1C=CS(=O)(=O)C1 (stereo not drawn),-,-,-,-,-,-
CCN(CC(=O)Nc1ccc(NC(C)=O)cc1)C(=O)c1ccc(C(=O)c2ccccc2)cc1,.,.,-,-,-,-
Cc1cccc(C)c1NC(=S)N(CCN1CCCCCC1)Cc1ccco1,12.6µM,-[10 µM],-,-,-,-
CCCCN1C(=O)C(CC(=O)NCc2ccco2)CC(C(=O)N(C(C)C)C(C)C)=C1C (stereo not drawn),.,.,.,-,.,.
COc1ccc(Cl)cc1NC(=O)CCS(=O)(=O)c1cccc2nonc12,.,.,.,-,.,.

# Compound activity (PubChem BioAssay)
